Here are results for six compounds from PubChem BioAssay (NCATS).

Unmarked numbers belong to inactive results. Results filed as inconclusive are left out. Activity calls are given as the source filed them. Unless noted, calls come from the whole dose curve; as a rule, active = well fitted curve in either direction with a large enough effect (not every such curve was filed as active); inconclusive = small, poorly fitted or top-dose-only effect, or another doubt; inactive = flat fitted curve, though single readings scatter.

For assay [1], the target named is Lysosomal acid glucosylceramidase (Homo sapiens) (UniProt P04062). The experiment in a line: Glucocerebrosidase-p2 (AID 348; in the data active = potency below about 10 µM; note: potency is the fitted concentration of half-maximal effect). The settings on record: purified GBA, blue fluorogenic substrate, 40 min. The essentials:
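Compounds titrated from 0.6 nM upwards against 0.2 nM enzyme in pH 5.9 citric acid/KH2PO4, taurocholate, tween-20; blue fluorogenic substrate 80 uM, 40 min room temperature, stopped and read Ex 365/Em 440 for AC50.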

The nature of assay [2]: AP1 Signaling Pathway (AID 357).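 Note: ME-180 reporter cells stimulated with EGF at its EC50 level; % is set by controls: 0 for no effect and ±100 for the full control effect.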 The settings on record: ME-180 AP-1-bla reporter, EGF-induced, beta-lactamase ratio, 5 h; at 7.69 µM (top of the series) unless noted. Put shortly:
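Modulation of EGF-driven AP-1 transcription was assessed with a beta-lactamase reporter in ME-180 cells. Compound and EC50 EGF were co-incubated 5 hours at 37 °C before 2.5-hour CCF4 loading at room temperature and dual-emission reading.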

The target of assay [3] is Cytochrome P450 1A2 (Homo sapiens) (UniProt P05177). Put plainly: p450-cyp1a2 (AID 410; calls by dose curve; note: potency is the fitted concentration of half-maximal effect;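 for activity change, negative = inhibition: -100% = full effect of reference inhibitor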). The settings on record: recombinant CYP1A2, luciferin-ME demethylation, luminescence; series mostly up to 11.4 µM. Put shortly:
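Luminescent readout of luciferin formed from Luciferin-ME by human CYP1A2; data normalized against complete inhibition by 57 uM furafylline. Enzyme 20nM, substrate 100uM at Km, 100mM KPO4 buffer, 60 min reaction at room temperature.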

The nature of assay [4]: NFAT Signaling Pathway (AID 444).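 Note: carbachol stimulus at about its EC50 of 1 µM final; % is set by controls: 0 for no effect and ±100 for the full control effect.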 The settings on record: Jurkat NFAT-bla M1, carbachol, beta-lactamase ratio, 5 h; at 7.69 µM (top of the series) unless noted. The essentials: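 Jurkat cells with NFAT-driven β-lactamase reporter and co-expressed M1 receptor, stimulated with carbachol (final 1 uM, ~EC50), compound titration, 5 h at 37 °C. CCF4 loaded 1 h at RT; 460/530 nm ratio gave %activity and AC50.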

A short description of assay [5]: Stat Signaling Pathway (AID 446).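 Note: ME-180 cervical cancer cells given 40 pM IL-6 alongside compound; SIE-controlled beta-lactamase reporter measured as 460/530 nm FRET emission ratio; % is set by controls: 0 for no effect and ±100 for the full control effect.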 The settings on record: ME-180 SIE beta-lactamase reporter, IL-6 stimulated, 5 h; at 7.69 µM (top of the series) unless noted. Put shortly: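 Screening format detects activators and inhibitors alike: ME-180 SIE-bla cells stimulated at 40 pM IL-6 for 5 hrs with compound, then dual-emission beta-lactamase read at 405 nm excitation.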

In assay [6] the target is Glucocorticoid receptor (Homo sapiens) (UniProt P04150). Put plainly: GR-GFP Redistribution (AID 450;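 active = compounds whose dose series gives a full or clear partial fitted curve of increased nuclear translocation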; note: potency is the fitted concentration of half-maximal effect). The settings on record: U2OS GR-GFP nuclear translocation, laser cytometry, 2 h.
For assay [7] the target is unchanged. The experiment in a line: GR-EFC Redistribution (AID 451; calls by dose curve; note: potency is the fitted concentration of half-maximal effect). The settings on record: CHO-K1 GR-EFC translocation, beta-gal luminescence, 2 h. Put shortly: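 CHO-K1 cells expressing nuclear EA and GR-ED fragments of b-gal; compounds titrated up to 46 uM final, 2 h at 37 C. GR nuclear translocation read as complemented b-gal luminescence after 1 h RT detection.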

The target of assay [8] is Mitogen-activated protein kinase 10 (Mus musculus) (UniProt Q61831). Put plainly: JNK3 AlphaScreen Assay (AID 530).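 Note: kinase came from lysate of stimulated human HepG2 cells; signal reports phosphorylation of biotinylated GST-cJun 1-79 at Ser73 with 10 µM ATP; % is set by controls: 0 for no effect and ±100 for the full control effect.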 The settings on record: JNK3 lysate, c-Jun phosphorylation; series mostly up to 11.4 µM. Put shortly:
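Pre-activated (IL-1β/TNFα) JNK3 in HepG2 lysates phosphorylates biotin-GST-cJun(1-79), 10 uM ATP; anti-phospho-cJun(Ser73) AlphaScreen read at room temperature, pH 7.6 Tris buffer. Compounds pre-incubated 15 min as titrations.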

The target in assay [9] is 3',5'-cyclic-AMP phosphodiesterase 4B (Homo sapiens) (UniProt Q07343). The experiment in a line: qHTS Assay for Inhibitors of PDE-IV (AID 607; active = well fitted activation curve with a large enough effect in the main read-out, with a control signal flat, not every such curve was filed as active; note: % of control where 0% means no effect). The settings on record: HEK293 ACTOne CNG channel cells, membrane potential fluorescence; series mostly up to 22.9 µM. The essentials:
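The readout is membrane depolarisation from a cAMP-sensing CNG channel, detected with a potential dye at ex 535/em 590. Cells were HEK293-derived (endogenous PDE-IV) at 1000 cells/well, titrated up to 22.9 uM final.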
In general terms: In qHTS, concentration-response curves come from the screen itself.

The target of assay [10] is Cytochrome P450 3A4 (Homo sapiens) (UniProt P08684). Put plainly: qHTS Assay for Activators of Cytochrome P450 3A4 (AID 885; active = well fitted curve in the direction sought with a large enough effect; an effect the other way counts as inactive or inconclusive; note: nearly all actives have a fitted effect of over 65% in size). The settings on record: recombinant CYP3A4, Luciferin-PPXE luminescence, 60 min; series mostly up to 11.4 µM. The essentials: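 Steps: enzyme/substrate mix dispensed; compound added, 10 min RT; NADPH regeneration solution added, 60 min RT; luciferin detection buffer stops reaction; 20 min later luminescence measured.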

The target of assay [11] is Cytochrome P450 2D6 (Homo sapiens) (UniProt P10635). Put plainly: qHTS Assay for Inhibitors and Substrates of Cytochrome P450 2D6 (AID 891; active = well fitted curve in the direction sought with a large enough effect; an effect the other way counts as inactive or inconclusive; note: potency is the fitted concentration of half-maximal effect; nearly all actives have a fitted effect of over 60% in size). The settings on record: recombinant CYP2D6, luciferin-ME EGE luminescence; series mostly up to 11.4 µM. Put shortly:
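Human CYP2D6 (5 nM) with 30 uM Luciferin-ME EGE (at Km) in 100 mM KPO4, compound preincubated 10 min, then NADPH regeneration system for 60 min at room temperature. Luciferin read by luminescence; normalized to 1.43 uM quinidine.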

Assay [12] concerns the target Cytochrome P450 2C19 (Homo sapiens) (UniProt P33261). The experiment in a line: qHTS Assay for Inhibitors and Substrates of Cytochrome P450 2C19 (AID 899; active = well fitted curve in the direction sought with a large enough effect; an effect the other way counts as inactive or inconclusive; note: potency is the fitted concentration of half-maximal effect; nearly all actives have a fitted effect of over 60% in size). The settings on record: recombinant CYP2C19, luciferin-H EGE luminescence; series mostly up to 11.4 µM. Put shortly:
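5 nM human CYP2C19 with 10uM Luciferin-H EGE (at KM) in 50mM KPO4, compound preincubated 10 min at 37C, then NADPH regeneration for 60 min at 37C. Luciferin read by luminescence after detection reagent; normalized to 57uM ketoconazole as full inhibition.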

Sequence of Lysosomal acid glucosylceramidase (Homo sapiens) (P04062 whole entry, looked up): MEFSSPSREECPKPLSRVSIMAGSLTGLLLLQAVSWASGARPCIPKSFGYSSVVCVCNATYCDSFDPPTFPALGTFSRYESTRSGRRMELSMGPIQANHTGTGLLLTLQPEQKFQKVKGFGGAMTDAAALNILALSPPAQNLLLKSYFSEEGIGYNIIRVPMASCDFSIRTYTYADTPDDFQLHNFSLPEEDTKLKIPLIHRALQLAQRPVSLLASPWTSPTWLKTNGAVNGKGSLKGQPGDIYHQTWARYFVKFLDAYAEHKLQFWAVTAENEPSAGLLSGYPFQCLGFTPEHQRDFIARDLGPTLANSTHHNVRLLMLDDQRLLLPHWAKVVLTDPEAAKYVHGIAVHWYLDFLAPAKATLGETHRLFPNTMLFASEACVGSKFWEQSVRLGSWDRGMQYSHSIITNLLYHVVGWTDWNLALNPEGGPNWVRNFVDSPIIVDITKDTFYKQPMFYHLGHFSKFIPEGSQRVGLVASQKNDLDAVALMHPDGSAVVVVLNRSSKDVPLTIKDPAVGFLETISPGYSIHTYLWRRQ
Sequence of Glucocorticoid receptor (Homo sapiens) (P04150 whole entry, looked up, the tested form may be a part): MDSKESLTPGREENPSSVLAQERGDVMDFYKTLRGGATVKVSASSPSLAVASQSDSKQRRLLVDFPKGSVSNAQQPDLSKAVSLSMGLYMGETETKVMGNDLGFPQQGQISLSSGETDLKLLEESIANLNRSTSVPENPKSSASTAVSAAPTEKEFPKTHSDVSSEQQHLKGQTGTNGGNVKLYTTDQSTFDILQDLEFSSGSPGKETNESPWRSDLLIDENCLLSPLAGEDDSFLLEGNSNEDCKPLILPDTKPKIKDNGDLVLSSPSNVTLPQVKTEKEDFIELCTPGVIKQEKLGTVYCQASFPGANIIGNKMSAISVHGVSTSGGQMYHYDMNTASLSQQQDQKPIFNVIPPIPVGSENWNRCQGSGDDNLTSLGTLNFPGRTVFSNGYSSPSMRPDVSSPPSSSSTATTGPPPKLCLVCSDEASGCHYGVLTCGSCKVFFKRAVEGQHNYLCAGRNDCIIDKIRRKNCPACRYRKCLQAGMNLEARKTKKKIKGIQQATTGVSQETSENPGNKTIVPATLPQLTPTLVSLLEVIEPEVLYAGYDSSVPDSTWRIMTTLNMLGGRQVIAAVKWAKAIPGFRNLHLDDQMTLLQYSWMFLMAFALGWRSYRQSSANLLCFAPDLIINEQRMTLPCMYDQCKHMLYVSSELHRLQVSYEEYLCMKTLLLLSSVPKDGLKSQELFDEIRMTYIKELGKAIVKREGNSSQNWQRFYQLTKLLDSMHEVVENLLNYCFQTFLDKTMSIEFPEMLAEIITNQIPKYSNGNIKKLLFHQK
Sequence of Cytochrome P450 2D6 (Homo sapiens) (P10635 whole entry, looked up): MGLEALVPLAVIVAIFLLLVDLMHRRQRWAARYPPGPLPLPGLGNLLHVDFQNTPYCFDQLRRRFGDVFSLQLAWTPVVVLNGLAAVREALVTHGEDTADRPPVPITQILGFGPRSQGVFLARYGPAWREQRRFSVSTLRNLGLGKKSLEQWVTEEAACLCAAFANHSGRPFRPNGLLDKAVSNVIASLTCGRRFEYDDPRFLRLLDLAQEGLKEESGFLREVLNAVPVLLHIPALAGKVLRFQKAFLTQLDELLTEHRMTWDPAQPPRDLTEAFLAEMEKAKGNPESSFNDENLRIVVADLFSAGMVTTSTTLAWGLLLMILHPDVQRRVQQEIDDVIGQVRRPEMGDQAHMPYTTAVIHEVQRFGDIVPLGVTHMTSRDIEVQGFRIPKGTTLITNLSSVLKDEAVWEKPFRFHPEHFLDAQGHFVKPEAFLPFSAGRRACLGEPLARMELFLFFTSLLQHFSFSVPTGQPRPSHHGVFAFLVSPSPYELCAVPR
Sequence of Cytochrome P450 3A4 (Homo sapiens) (P08684 whole entry, looked up): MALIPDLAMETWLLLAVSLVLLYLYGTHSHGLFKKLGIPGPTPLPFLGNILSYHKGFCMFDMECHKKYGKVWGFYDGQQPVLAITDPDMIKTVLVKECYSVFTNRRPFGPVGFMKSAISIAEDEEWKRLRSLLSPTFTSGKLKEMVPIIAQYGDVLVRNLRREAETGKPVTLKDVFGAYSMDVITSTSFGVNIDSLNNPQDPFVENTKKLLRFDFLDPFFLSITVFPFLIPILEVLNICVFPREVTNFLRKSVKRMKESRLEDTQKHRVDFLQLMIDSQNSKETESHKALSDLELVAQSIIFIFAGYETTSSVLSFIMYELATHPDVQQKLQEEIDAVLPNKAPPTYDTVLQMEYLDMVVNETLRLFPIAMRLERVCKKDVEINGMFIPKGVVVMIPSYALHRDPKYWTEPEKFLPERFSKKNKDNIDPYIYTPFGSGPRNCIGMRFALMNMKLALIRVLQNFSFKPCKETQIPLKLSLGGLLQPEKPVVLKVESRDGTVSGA
Sequence of Cytochrome P450 1A2 (Homo sapiens) (P05177 whole entry, looked up): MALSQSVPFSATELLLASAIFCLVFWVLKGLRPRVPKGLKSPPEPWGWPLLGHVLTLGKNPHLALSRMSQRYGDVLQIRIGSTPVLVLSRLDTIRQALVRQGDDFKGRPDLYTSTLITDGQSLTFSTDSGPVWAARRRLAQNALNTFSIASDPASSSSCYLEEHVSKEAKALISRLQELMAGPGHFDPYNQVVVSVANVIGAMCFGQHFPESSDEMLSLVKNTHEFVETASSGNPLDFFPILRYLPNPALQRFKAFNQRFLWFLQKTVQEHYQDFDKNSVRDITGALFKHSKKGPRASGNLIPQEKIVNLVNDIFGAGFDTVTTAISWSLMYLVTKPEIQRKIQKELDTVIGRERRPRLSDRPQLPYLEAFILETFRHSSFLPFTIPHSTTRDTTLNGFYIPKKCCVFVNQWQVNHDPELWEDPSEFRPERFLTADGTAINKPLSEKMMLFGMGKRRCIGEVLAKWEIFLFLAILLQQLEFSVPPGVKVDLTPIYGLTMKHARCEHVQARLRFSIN
Sequence of 3',5'-cyclic-AMP phosphodiesterase 4B (Homo sapiens) (Q07343 whole entry, looked up): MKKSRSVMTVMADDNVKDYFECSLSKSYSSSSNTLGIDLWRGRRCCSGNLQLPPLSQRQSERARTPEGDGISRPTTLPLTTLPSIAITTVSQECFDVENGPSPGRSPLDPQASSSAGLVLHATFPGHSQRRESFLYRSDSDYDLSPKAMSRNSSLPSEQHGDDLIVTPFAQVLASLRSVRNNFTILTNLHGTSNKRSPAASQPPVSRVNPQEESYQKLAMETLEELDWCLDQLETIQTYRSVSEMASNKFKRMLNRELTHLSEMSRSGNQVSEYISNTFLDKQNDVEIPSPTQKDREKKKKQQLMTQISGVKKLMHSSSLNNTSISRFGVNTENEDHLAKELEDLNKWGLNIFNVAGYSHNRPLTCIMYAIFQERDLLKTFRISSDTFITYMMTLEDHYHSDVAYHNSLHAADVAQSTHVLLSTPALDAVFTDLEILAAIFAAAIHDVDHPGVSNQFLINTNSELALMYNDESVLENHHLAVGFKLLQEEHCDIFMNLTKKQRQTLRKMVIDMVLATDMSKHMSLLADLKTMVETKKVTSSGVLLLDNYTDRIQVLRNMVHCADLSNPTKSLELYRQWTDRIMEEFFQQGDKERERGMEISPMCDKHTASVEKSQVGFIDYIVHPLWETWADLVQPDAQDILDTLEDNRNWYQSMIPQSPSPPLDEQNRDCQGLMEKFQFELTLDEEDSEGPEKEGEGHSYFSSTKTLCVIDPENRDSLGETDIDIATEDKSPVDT
Sequence of Cytochrome P450 2C19 (Homo sapiens) (P33261 whole entry, looked up): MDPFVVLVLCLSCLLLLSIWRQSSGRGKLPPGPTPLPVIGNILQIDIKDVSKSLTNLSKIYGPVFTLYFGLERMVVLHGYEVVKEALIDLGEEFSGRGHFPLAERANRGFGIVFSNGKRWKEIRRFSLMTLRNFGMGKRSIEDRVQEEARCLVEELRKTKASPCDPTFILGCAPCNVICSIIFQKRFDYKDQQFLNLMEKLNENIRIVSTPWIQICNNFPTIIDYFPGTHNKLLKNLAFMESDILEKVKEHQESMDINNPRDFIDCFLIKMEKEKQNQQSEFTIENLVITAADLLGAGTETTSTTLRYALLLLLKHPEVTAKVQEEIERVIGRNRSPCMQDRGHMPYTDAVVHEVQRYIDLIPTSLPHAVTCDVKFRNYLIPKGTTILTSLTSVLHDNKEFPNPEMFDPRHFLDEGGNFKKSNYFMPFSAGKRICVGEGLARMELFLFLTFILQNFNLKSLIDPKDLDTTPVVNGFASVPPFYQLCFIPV

Turning to `NCCSCc1ccccc1Cl`, the Potency is above 11.4 µM in [1]; 3.16 µM (active) in assay [3]; above 46 µM in assay [6]; above 9.22 µM in [7]; 3.16 µM (active) in assay [11]. In addition, the values for the activity change, negative = inhibition in [2] and in [4] were 1.67% and -5.94%, respectively. Besides, the activity, negative = inhibition in [5] was 2.36%. Also, the Potency result in [8], in assay [9] and in assay [10] was “inactive” in each case.

Consider `Nc1nc(SCc2ccccc2)c2ncn(Cc3ccccc3)c2n1`, for which the Potency was above 11.4 µM in assay [1]; 0.251 µM (active) in assay [3]; above 46 µM in assay [6]; above 9.22 µM in [7]; 2.51 µM (active) in assay [12]. Further, the figures for the activity change, negative = inhibition in assay [2] and in assay [4] were -24.3% and 9.29%, respectively. Further, the activity, negative = inhibition in [5] is -3.2%. For the same compound, the Potency result in assay [8], in assay [9] and in assay [10] was “inactive” each time.

`Cc1ccc([C@@H](O)c2cnc(C)n2Cc2ccccc2)cc1`: the Potency in assay [1] was above 11.4 µM; in assay [6] it was above 46 µM; in assay [7] it was above 9.22 µM; in assay [11], 0.631 µM (active); in assay [12], 1.26 µM (active). The activity change, negative = inhibition is -7.71% in [2] and -10.9% in assay [4]. Moreover, the Potency entry in assay [3], in assay [8], in [9] and in assay [10] was “inactive” each time. The activity, negative = inhibition in [5] is -4.84%.

Consider `Clc1ccc(CSCCc2ccncc2)cc1Cl`, for which the Potency in [1] is above 11.4 µM; in assay [3], 0.316 µM (active); in assay [6] it was above 46 µM; in assay [7], above 9.22 µM; in assay [11] it was 0.316 µM (active). For the same compound, the activity change, negative = inhibition was -26.7% in assay [2] and 2.37% in [4]. The activity, negative = inhibition in [5] was 5.37%. Further, the Potency result in assay [8], in assay [9] and in assay [10] was “inactive” throughout.

With `NC(N)=N/N=C(/c1ccccc1)c1ccc(O)cc1O`, the Potency in [1] is above 11.4 µM; in [3], 3.16 µM (active); in assay [6] it was above 46 µM; in [7], above 9.22 µM; in assay [11] it was 1.26 µM (active). The activity change, negative = inhibition in [2] was -6.42%; in [4] it was 5.67%. For the same compound, in [5], the activity, negative = inhibition is 6.43%. The Potency result in [8], in assay [9] and in assay [10] was “inactive” each time.

For `Cc1cc(O)c(C(C)C)cc1NC(=O)Nc1cccc2ccccc12`, the Potency was above 11.4 µM in [1]; 0.794 µM (active) in assay [3]; above 46 µM in [6]; above 9.22 µM in assay [7]; 0.0501 µM (active) in [12]. The activity change, negative = inhibition in assay [2] is -27.4%; in assay [4] it was -15.2%. Further, the activity, negative = inhibition in assay [5] is -19%. Also, the Potency entry in assay [8], in [9] and in [10] was “inactive” each time.
